For nine compounds, inhibition results are on record in ChEMBL document CHEMBL1961873, “Compounds: GSK PKIS; Assays: Nanosyn kinase panel” (2012).

Each structure is given as a SMILES string.

Test [1] has as its target Serine/threonine-protein kinase pim-2 (Homo sapiens) (UniProt Q9P1W9). To be noted: at 1 µM.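 Further: each value is a mean of the inhibition measurements against the kinase.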
Test [2] addresses Serine/threonine-protein kinase pim-3 (Homo sapiens) (UniProt Q86V86). To be noted: at 0.1 µM.
Test [3] has the same target. Conditions: at 1 µM.
The target of test [4] is T1, MAP kinase-activated protein kinase 5 (Homo sapiens) (UniProt Q8IW41).
T1 sequence (whole entry): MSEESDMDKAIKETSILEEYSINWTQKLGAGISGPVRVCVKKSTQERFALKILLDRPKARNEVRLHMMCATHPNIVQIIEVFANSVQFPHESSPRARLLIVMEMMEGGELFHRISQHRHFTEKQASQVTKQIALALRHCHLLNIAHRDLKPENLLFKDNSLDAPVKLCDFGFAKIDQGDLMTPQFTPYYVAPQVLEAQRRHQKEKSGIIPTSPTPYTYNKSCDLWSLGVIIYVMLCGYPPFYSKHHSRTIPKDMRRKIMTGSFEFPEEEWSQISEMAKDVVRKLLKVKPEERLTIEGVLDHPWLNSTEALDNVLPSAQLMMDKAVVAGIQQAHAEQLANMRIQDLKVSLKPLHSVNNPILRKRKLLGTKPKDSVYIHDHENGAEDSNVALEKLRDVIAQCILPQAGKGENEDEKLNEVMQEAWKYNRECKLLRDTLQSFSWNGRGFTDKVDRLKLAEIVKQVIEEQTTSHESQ
Conditions: at 0.1 µM.

Test [5] addresses T1, MAP kinase-activated protein kinase 5 (Homo sapiens). To be noted: at 1 µM.
The target in test [6] is Serine/threonine-protein kinase SIK1 (Homo sapiens) (UniProt P57059). To be noted: at 0.1 µM.
Sequence of Serine/threonine-protein kinase SIK1 (Homo sapiens) (P57059 whole entry): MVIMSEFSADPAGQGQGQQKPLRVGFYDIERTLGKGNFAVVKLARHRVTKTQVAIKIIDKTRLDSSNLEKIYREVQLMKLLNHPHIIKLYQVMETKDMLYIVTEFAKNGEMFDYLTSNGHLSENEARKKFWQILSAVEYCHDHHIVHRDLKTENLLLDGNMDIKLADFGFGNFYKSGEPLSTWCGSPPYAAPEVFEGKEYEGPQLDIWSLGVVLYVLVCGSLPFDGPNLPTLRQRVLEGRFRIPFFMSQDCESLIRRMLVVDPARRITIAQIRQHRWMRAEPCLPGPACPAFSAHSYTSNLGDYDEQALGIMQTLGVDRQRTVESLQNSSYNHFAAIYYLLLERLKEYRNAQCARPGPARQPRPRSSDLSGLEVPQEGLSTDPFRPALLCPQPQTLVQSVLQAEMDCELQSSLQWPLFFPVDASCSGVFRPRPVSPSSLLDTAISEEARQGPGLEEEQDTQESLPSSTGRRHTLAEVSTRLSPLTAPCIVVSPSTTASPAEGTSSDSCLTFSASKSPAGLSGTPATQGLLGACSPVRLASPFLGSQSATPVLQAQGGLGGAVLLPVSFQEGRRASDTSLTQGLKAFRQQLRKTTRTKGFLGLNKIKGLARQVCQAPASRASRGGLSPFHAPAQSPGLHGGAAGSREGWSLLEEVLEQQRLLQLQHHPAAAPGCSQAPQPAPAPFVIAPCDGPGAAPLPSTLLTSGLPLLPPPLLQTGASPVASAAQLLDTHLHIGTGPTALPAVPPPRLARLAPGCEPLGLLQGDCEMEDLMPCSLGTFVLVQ
Test [7] has the same target. To be noted: at 1 µM.
Test [8] deals with Serine/threonine-protein kinase SIK2 (Homo sapiens) (UniProt Q9H0K1). Conditions: at 0.1 µM.
Sequence of Serine/threonine-protein kinase SIK2 (Homo sapiens) (Q9H0K1 whole entry, looked up): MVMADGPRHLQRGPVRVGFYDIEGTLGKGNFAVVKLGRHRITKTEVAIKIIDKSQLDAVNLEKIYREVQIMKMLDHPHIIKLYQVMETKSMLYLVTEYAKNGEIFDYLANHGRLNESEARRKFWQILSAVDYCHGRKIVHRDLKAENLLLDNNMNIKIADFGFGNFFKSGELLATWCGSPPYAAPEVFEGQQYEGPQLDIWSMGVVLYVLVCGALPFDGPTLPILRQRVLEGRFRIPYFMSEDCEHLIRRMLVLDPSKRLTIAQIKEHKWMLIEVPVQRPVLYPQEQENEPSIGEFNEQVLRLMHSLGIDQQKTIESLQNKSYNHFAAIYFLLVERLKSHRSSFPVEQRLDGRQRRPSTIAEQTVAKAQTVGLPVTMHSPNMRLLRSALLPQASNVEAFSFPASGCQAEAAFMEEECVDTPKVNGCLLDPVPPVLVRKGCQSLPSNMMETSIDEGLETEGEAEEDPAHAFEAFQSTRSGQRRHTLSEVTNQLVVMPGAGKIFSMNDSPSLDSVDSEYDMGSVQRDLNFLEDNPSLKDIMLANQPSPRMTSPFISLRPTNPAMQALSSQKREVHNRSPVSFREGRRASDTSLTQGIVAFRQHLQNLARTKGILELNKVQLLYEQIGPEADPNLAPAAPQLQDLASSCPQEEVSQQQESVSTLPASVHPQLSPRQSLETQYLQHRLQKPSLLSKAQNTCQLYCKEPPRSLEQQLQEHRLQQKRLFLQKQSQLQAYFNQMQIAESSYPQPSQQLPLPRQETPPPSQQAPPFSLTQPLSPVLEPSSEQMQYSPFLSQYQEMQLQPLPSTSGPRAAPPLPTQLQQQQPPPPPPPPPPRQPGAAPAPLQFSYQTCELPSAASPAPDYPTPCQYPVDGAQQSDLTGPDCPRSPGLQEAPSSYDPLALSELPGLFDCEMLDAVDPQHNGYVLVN
Test [9] has the same target. Conditions: at 1 µM.
Test [10] concerns the target T2, Serine/threonine-protein kinase TBK1 (Homo sapiens) (UniProt Q9UHD2).
T2 sequence (whole entry): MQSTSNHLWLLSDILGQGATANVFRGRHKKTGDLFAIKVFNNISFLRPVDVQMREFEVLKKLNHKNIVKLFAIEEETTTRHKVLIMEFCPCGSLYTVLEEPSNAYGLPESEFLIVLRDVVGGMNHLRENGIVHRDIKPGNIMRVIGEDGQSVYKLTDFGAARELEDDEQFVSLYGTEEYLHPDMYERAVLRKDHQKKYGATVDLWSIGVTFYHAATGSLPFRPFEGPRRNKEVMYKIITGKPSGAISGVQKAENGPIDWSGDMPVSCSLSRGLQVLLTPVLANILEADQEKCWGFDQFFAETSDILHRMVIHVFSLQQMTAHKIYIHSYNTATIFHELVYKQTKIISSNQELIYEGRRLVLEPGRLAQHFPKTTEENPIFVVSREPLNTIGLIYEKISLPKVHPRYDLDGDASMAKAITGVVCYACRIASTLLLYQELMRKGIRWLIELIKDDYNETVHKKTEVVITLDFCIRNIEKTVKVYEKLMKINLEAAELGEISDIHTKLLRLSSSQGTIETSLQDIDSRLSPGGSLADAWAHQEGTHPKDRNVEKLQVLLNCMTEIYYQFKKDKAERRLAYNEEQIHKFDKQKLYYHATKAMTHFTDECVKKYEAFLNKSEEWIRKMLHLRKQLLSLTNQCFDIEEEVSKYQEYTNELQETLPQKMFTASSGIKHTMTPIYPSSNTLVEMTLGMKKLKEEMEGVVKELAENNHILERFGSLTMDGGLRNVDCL
To be noted: at 0.1 µM.

For test [11], the target named is T2, Serine/threonine-protein kinase TBK1 (Homo sapiens). To be noted: at 1 µM.
The target in test [12] is T3, Testis-specific serine/threonine-protein kinase 1 (Homo sapiens) (UniProt Q9BXA7).
T3 sequence (whole entry): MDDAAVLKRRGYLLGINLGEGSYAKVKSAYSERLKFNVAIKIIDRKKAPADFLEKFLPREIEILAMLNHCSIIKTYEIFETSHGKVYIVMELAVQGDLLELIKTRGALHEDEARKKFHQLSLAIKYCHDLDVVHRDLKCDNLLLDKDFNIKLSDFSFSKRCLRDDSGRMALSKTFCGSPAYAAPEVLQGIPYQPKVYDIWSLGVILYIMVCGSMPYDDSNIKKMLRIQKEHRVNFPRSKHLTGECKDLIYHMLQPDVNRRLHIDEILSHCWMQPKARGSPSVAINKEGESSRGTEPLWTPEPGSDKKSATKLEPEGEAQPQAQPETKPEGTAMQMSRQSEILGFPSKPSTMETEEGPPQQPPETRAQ
Conditions: at 0.1 µM.

Test [13] concerns the target T3, Testis-specific serine/threonine-protein kinase 1 (Homo sapiens). Conditions: at 1 µM.
For test [14], the target named is T4, Testis-specific serine/threonine-protein kinase 2 (Homo sapiens) (UniProt Q96PF2).
T4 sequence (whole entry): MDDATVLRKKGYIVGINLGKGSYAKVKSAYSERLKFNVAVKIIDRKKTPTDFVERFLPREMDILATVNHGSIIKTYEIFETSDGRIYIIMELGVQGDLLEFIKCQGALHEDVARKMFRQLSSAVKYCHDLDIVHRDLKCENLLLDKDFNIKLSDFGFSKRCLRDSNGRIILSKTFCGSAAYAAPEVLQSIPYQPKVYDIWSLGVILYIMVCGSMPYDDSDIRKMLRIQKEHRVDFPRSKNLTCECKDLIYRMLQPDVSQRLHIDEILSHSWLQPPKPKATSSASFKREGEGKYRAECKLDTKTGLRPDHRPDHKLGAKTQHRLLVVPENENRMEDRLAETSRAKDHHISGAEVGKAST
Conditions: at 0.1 µM.

The target in test [15] is T4, Testis-specific serine/threonine-protein kinase 2 (Homo sapiens). To be noted: at 1 µM.
Test [16] addresses Casein kinase I isoform alpha (Homo sapiens) (UniProt P48729). Conditions: at 0.1 µM.
The target is the same in test [17]. Conditions: at 1 µM.
For test [18], the target named is Casein kinase I isoform gamma-1 (Homo sapiens) (UniProt Q9HCP0). Conditions: at 0.1 µM.
Sequence of Casein kinase I isoform gamma-1 (Homo sapiens) (Q9HCP0 whole entry, looked up, canonical isoform): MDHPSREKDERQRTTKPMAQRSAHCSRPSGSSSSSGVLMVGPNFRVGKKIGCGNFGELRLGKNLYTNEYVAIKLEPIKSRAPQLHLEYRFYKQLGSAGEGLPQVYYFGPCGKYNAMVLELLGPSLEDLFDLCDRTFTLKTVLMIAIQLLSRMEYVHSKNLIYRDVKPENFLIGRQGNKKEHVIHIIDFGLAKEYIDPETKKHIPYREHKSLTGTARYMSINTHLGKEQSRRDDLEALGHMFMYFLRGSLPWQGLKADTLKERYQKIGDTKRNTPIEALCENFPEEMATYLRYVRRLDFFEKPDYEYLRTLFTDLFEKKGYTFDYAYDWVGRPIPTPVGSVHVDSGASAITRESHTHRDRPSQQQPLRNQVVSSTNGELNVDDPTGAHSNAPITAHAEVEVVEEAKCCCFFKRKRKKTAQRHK
Test [19] shares this target. To be noted: at 1 µM.
Test [20] deals with Casein kinase I isoform gamma-2 (Homo sapiens) (UniProt P78368). Conditions: at 0.1 µM.
Sequence of Casein kinase I isoform gamma-2 (Homo sapiens) (P78368 whole entry, looked up, canonical isoform): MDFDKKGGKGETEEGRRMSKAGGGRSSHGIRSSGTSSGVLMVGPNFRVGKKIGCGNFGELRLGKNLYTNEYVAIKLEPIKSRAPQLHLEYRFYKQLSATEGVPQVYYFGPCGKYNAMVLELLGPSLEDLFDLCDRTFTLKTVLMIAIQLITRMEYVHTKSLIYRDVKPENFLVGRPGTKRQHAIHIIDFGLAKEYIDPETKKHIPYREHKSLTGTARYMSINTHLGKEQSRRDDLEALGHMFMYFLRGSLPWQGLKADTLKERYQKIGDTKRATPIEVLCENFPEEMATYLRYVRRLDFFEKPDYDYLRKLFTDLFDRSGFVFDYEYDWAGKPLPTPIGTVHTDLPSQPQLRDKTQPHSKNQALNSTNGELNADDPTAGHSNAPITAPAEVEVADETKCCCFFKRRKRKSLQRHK

Sequence of Casein kinase I isoform alpha (Homo sapiens) (P48729 2-337 limits assumed): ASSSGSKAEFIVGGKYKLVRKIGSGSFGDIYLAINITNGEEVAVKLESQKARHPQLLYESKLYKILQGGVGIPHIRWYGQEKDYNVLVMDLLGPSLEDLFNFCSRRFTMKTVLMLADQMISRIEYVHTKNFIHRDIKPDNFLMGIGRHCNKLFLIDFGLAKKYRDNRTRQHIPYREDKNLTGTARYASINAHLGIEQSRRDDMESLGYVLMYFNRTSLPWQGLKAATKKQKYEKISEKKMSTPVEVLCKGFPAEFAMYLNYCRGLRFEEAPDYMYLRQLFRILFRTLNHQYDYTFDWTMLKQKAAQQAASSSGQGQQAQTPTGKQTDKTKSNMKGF
Sequence of Serine/threonine-protein kinase pim-2 (Homo sapiens) (Q9P1W9 whole entry, looked up): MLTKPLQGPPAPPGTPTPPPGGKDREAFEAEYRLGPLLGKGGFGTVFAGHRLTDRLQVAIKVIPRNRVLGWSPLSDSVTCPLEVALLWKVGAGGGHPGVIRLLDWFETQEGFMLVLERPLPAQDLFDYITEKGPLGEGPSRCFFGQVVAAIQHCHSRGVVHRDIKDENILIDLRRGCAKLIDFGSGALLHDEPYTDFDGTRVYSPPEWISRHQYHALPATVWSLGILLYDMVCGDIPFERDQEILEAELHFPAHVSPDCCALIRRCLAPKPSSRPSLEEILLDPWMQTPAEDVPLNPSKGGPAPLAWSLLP

In the case of `COc1ccc(C2=C(N3CCc4ccccc43)C(=O)NC2=O)cc1`, the inhibition was 0.67% in [1]; -0.2% in [2]; 0.86% in [3]; 1.93% in [4]; 2.12% in [5]; 8.63% in [6]. Moreover, the inhibition in test [7] was determined as 8.47%; in test [8], 6.36%; in test [9], 11.3%; in test [10] it was 0.88%; in [11], 7.18%; in test [12] it was 4.87%. In addition, the inhibition came to 6.13% in test [13]; 3.64% in test [14]; 3.35% in [15]; 3.74% in test [16]; 8.77% in test [17]; 3.77% in test [18]. Moreover, the results for the inhibition in test [19] and in [20] were 4.09% and 3.12%, respectively.

As for `COc1ccc2cc(-c3c(-c4ccncc4)nc(-c4ccc([S+](C)[O-])cc4C)n3C)ccc2c1` (stereo not given), the inhibition in test [1] was 0.03%; in test [2], 0.41%; in test [3], 0.9%; in [4] it was -0.74%; in test [5] it was -0.31%; in [6], -2.25%. Moreover, the inhibition in test [7] was 3.56%; in test [8], -6.12%; in test [9] it was -0.83%; in test [10], 0.16%; in [11], 1.97%; in [12] it was 0.4%. For the same compound, the inhibition in [13] was -0.58%; in [14], 0.06%; in test [15], -0.06%; in test [16], 0.77%; in test [17], 0.53%; in [18], -0.99%. Further, the values for the inhibition in test [19] and in [20] were -0.39% and -0.73%, respectively.

As for `NC(=O)c1cc(-c2ccc(F)cc2)cc(-c2ccncc2)c1N`, the inhibition was -1.22% in test [1]; -0.69% in [2]; -5.17% in test [3]; 1.11% in test [4]; 2.54% in test [5]; 4.79% in test [6]. Moreover, the inhibition in [7] was 9.72%; in test [8], 7.37%; in [9], 8.31%; in [10], 3.66%; in test [11], 2.04%; in test [12] it was 3.98%. For the same compound, the inhibition is 5.61% in [13]; 2.71% in test [14]; 4.29% in test [15]; 6.79% in [16]; 2.14% in [17]; 4.19% in test [18]. The inhibition worked out at 4.95% in [19] and 3.82% in test [20].

On to `COc1cccc(-n2cnc3c(N/N=C/c4ccncc4)ncnc32)c1`, for which the inhibition in [1] is -3.43%; in [2], 3.67%; in [3] it was 6.5%; in test [4], 0.59%; in [5] it was 2.56%; in test [6] it was 1.88%. The inhibition came out at 12% in test [7]; 9.07% in test [8]; 34.1% in test [9]; 0.99% in test [10]; 2.56% in [11]; 0.41% in [12]. Also, the inhibition is 5.32% in test [13]; 0.37% in test [14]; 4.98% in test [15]; 0.17% in [16]; 0.8% in test [17]; -3.8% in test [18]. The inhibition was -4.26% in [19] and -3.36% in [20].

With `COc1ccc(-c2ccc3c(NC(=O)C4CC4)n[nH]c3n2)cc1`, the inhibition in [1] was 0.38%; in [2], 0.42%; in test [3], 0.61%; in test [4] it was 1.05%; in test [5], 2.54%; in test [6], -0.67%. Also, the inhibition in test [7] is 4.73%; in test [8] it was 2.86%; in [9] it was 6.15%; in test [10], 2.33%; in test [11], 0.62%; in [12], 2.89%. Further, the inhibition is 4.85% in test [13]; 0.65% in test [14]; 4.63% in test [15]; 6.34% in test [16]; 0.42% in test [17]; 1.84% in test [18]. Further, the inhibition is 2.17% in test [19] and 1.99% in test [20].

Take `O=C(NCC1CC1)c1ccc(-c2cccc(C(=O)NC3CC3)c2)cc1`: the inhibition was 0.96% in [1]; -0.84% in test [2]; -3.1% in [3]; 0.6% in test [4]; -0.88% in test [5]; 0.25% in [6]. Besides, the inhibition in [7] was 4.41%; in test [8], -1.64%; in test [9], -0.16%; in [10], 2.28%; in [11], 0.69%; in [12], 2.17%. The inhibition is -0.94% in test [13]; 0.33% in test [14]; -1.83% in test [15]; 2.21% in test [16]; 3.38% in test [17]; 2.43% in test [18]. The inhibition in test [19] was determined as 3.84%; in test [20], 1.59%.

On to `COc1cc2ncn(-c3cc(OCCc4ccccc4)c(C(N)=O)s3)c2cc1OC`, for which the inhibition in test [1] was 0.47%; in test [2] it was -1.48%; in [3], -2.48%; in [4], 0.21%; in test [5] it was -0.58%; in [6], 3.59%. The inhibition worked out at 9.48% in test [7]; 1.23% in test [8]; 3.75% in test [9]; 0.96% in [10]; 22.3% in test [11]; 1.85% in test [12]. Further, the inhibition in [13] is 2.26%; in [14], -0.18%; in test [15], -0.8%; in test [16] it was 2.37%; in test [17], 3.77%; in [18], 3.01%. For the same compound, the inhibition in test [19] came to 5.65%; in test [20] it was 2.92%.

For the compound `Fc1ccc(-c2ncn(C3CCNCC3)c2-c2ccnc(Oc3ccc(Oc4ccccc4)cc3)n2)cc1`, the inhibition is -0.39% in test [1]; -1.06% in [2]; 0.02% in test [3]; 1.12% in test [4]; 1.72% in test [5]; 7.97% in [6]. In addition, the inhibition turned out to be 12.8% in test [7]; 6.45% in test [8]; 10.1% in test [9]; 2.66% in [10]; 2.57% in test [11]; 4.18% in [12]. In addition, the inhibition in test [13] worked out at 4.2%; in test [14], 0.94%; in test [15] it was 2.4%; in [16] it was 10.7%; in test [17], 49.6%; in test [18], 6.35%. Further, the figures for the inhibition in test [19] and in [20] were 20.6% and 5.54%, respectively.

`CCC(=O)Nc1ccc(C)c(-c2ccc(C(=O)NCC3CC3)cc2)c1`: the inhibition in test [1] was found to be 0.38%; in test [2] it was 0.17%; in test [3], 0.73%; in test [4], 0.96%; in [5], 0.76%; in test [6], 4.61%. For the same compound, the inhibition amounted to 5.28% in test [7]; 4.06% in test [8]; 6.63% in test [9]; 2.36% in test [10]; 2.69% in [11]; 3.66% in test [12]. Further, the inhibition in test [13] was found to be 3.59%; in test [14], 1.6%; in test [15] it was 1.74%; in test [16], 2.53%; in test [17], 3.41%; in test [18], 2.54%. Further, the inhibition in [19] came to 3%; in [20] it was 2.3%.
